Measurements taken from PMC4336329 (PLoS ONE, 2015).
In all, about 310,000 compounds went through this assay and about 14,000 (4.5%) showed an effect of 50% or more. The effect is printed as a negative number. Shown is part of a subset that was picked to be rich in strong results.

target: human ether-à-go-go-related gene (hERG) potassium channel (human, UniProt Q12809); assay: primary screen, population patch clamp on CHO cells stably expressing hERG; higher = less effect of the substance
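Also: peak tail current of the secondary pulse compared with the same well before compound.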

Sequence of human ether-à-go-go-related gene (hERG) potassium channel (Q12809 whole entry, looked up): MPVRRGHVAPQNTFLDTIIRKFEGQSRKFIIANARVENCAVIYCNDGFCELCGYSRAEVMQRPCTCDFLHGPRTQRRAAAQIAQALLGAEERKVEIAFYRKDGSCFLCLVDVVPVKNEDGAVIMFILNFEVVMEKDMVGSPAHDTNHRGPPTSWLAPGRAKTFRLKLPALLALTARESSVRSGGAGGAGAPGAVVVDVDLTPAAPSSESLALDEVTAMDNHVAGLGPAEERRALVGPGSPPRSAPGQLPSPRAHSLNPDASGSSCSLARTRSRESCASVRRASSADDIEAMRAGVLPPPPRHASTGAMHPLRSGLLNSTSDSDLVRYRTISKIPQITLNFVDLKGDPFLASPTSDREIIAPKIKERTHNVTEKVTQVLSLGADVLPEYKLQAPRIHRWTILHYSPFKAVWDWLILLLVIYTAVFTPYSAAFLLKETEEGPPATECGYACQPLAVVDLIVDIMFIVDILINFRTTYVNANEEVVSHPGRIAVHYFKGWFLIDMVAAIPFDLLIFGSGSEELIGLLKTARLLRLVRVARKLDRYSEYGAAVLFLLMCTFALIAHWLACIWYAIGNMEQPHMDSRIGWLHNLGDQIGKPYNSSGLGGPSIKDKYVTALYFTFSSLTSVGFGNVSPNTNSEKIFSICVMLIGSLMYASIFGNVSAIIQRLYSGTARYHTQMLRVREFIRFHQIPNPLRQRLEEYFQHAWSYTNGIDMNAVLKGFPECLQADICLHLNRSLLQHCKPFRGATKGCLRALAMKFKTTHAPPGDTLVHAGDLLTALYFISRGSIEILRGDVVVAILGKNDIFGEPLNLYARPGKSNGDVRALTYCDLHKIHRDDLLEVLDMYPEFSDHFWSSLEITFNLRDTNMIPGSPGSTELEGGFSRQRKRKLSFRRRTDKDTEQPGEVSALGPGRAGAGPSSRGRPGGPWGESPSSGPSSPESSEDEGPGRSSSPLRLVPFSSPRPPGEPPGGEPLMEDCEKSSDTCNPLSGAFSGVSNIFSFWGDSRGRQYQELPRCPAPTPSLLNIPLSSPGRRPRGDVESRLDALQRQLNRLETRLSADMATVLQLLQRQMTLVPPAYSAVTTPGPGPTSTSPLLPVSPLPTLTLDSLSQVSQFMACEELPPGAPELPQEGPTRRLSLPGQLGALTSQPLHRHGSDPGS

In order of rising “hERG current change (%, negative = inhibition) at 10uM” value:
1. CC(C)c1ccc(/C=N/N2CCCCC2)cc1.O=C(O)C(=O)O  -84.3%
2. CCc1ccc(-c2nc(CN3CCC(C(=O)NCCc4ccc(OC)c(OC)c4)CC3)c(C)o2)cc1  -76.2%
3. N=c1c2c(-c3ccccc3)c(-c3ccccc3)n(Cc3ccco3)c2ncn1CCCn1ccnc1  -74.3%
4. c1ccc(-c2c(-c3ccccc3)n(Cc3ccco3)c3ncnc(NCCCn4ccnc4)c23)cc1  -71.6%
5. N=c1c2c(-c3ccccc3)c(-c3ccccc3)n(Cc3ccccc3)c2ncn1CCCn1ccnc1  -71.2%
6. CC(C)c1ccc(OCCCN2CCCC2)cc1  -67.1%
7. Cc1cc(OCc2cc(C(=O)NCCN3CCCCC3CO)no2)cc(C)c1Cl (stereo not shown)  -65.8%
8. Clc1ccc(OCCCCN2CCCCC2)cc1.O=C(O)C(=O)O  -65.5%
9. CCN1CCCC1CNC(=O)c1cc(COc2ccc(C)c(C)c2)on1 (stereo not shown)  -65.2%
10. Cl.Clc1ccc(COc2cccc(CNCc3ccncc3)c2)cc1  -59.8%
11. CC(C)c1ccc(OCCCCN2CCCCC2)cc1.O=C(O)C(=O)O  -58.8%
12. CC(C)(C)c1ccc(OCCCN2CCCC2)cc1  -56.4%
13. CC(C)Oc1ccc(OCCCN2CCCCCC2)cc1.O=C(O)C(=O)O  -54.8%
14. COc1cc(CNCc2ccccn2)ccc1OCc1cccc(Cl)c1.Cl  -54%
15. Cc1cc(OCCOCCN2CCCC2)ccc1C(C)C  -53.9%
16. CCC(C)[C@H](N)c1nnc(SCC(=O)c2ccc(Cl)cc2)o1 (stereo partly shown)  -52.5%
17. COc1cc(CNCc2ccccn2)ccc1OCc1ccc(Cl)c(Cl)c1.Cl  -51.2%
18. CCc1ccc(-c2nc(CN3CCCC(C(=O)NCCc4ccc(OC)c(OC)c4)C3)c(C)o2)cc1 (stereo not shown)  -50.5%
19. COc1cc(/C=N/N=C(N)N)ccc1OCc1ccc(Cl)cc1  -50.5%
20. CCc1cc(=O)[nH]c(SCCCF)n1  -50.2%
21. Cc1sc2ncnc(NCCCn3ccnc3)c2c1C  -46.1%
22. Cl.c1ccc(COc2cccc(CNCc3ccccn3)c2)cc1  -45.2%
23. OCCNc1ncnc2c1c(-c1ccccc1)c(-c1ccccc1)n2Cc1ccco1  -44.9%
24. Clc1cccc(Cl)c1OCCCCN1CCCCC1.O=C(O)C(=O)O  -40.8%
25. Cl.Fc1ccc(COc2cccc(CNCc3ccncc3)c2)cc1  -40.6%
26. CC(C)N(C(=O)Cn1c(SCC(=O)NCc2ccc3c(c2)OCO3)nc2ccccc21)C(C)C  -34.1%
27. COc1ccc(CN2CCC(C(=O)NCCc3ccc(OC)c(OC)c3)CC2)c(OC)c1  -29.9%
28. c1ccc(-c2ccccc2OCCCCn2ccnc2)cc1  -26.4%
29. CC(C)c1ccc(OCCCCCN2CCOCC2)cc1.O=C(O)C(=O)O  -24.9%
30. Cc1cc(OCCN2CCCC2)ccc1C(C)C  -22.5%
31. CC(C)Oc1ccc(C(=O)CCN2CCCCC2)cc1  -20.9%
32. COCCN1CC(CNC(=O)c2cc(COc3ccc(C)c(C)c3)on2)CC1=O (stereo not shown)  -20.8%
33. CC(C)(C)c1ccc(OCCN2CCCC2)cc1  -20.6%
34. CCOc1cc(/C=N/N=C(N)N)ccc1OCc1ccc(Cl)cc1  -19.9%
35. COc1ccc(N(CC(=O)NC2CC3CCC2C3)S(=O)(=O)c2ccccc2)cc1Cl (stereo not shown)  -19.4%
36. COc1ccc(OCCCN2CCCCCC2)cc1.O=C(O)C(=O)O  -19.3%
37. CCOc1c(Cl)cc(CNCc2ccccn2)cc1OC.Cl  -18.7%
38. CCc1ccc(Nc2nnc(SCC(=O)c3c(N)n(C4CC4)c(=O)[nH]c3=O)s2)cc1  -17.7%
39. O=S(=O)(NCc1ccccc1)c1ccc(-n2cccn2)cc1  -16.6%
40. CCC(C)c1ccc(OCCN2CCCC2)cc1 (stereo not shown)  -15.4%
41. Cn1c(=O)cc(OCCCC(=O)NCc2ccc(F)cc2Cl)c2ccccc21  -15.1%
42. COc1cc2c(cc1OC)C(C)N(S(=O)(=O)c1ccc(C)cc1)CC2 (stereo not shown)  -15%
43. CCN(CC)C(=O)CSc1ncnc2c1cnn2-c1ccccc1  -14.2%
44. CC(C)[C@H](N)c1nnc(SCC(=O)c2ccc(Cl)cc2)o1.Cl  -14.2%
45. Cl.OCCNCc1cccc(OCc2ccc(Cl)cc2)c1  -12.9%
46. COc1ccc(-c2nc(CN3CCC(C(=O)NC4CC4)CC3)c(C)o2)cc1OC  -12.8%
47. CCOc1ccc(OCCCCN2CCCC2)cc1.O=C(O)C(=O)O  -12.2%
48. CN(C)C(=O)c1noc2cc([N+](=O)[O-])ccc12  -12%
49. CCOc1cccc(OCCOCCN2CCCC2)c1  -10.1%
50. Cc1ccc(OCc2cc(C(=O)NCC3COCCO3)no2)cc1C (stereo not shown)  -10%
51. O=[N+]([O-])c1ccc(CS(=O)(=O)c2ccc(Cl)cc2)cc1  -9.81%
52. C=CCNC(=O)c1onc(CS(=O)(=O)c2cc(C)cc(C)c2)c1C(=O)NCC=C  -8.18%
53. Cc1ccc(NNC(=O)C(O)(c2cccc(C(F)(F)F)c2)c2cccc(C(F)(F)F)c2)cc1  -7.55%
54. CCCCSc1nc(CCC)cc(=O)[nH]1  -7.39%
55. C[C@H](N)c1nnc(SCC(=O)c2ccc(Cl)cc2)o1  -6.79%
56. CCc1cc(C(=O)OC)c(NC(=O)CC2SC(N)=NC2=O)s1 (stereo not shown)  -6.56%
57. Cc1ccc(NC(=O)NC(=O)CSc2nnc(-c3ccc(Cl)cc3Cl)n2N)c(C)c1  -6.38%
58. O=C(NCCCn1ccnc1)c1ccco1  -4.47%
59. CCSc1nnc(Cn2c(=O)sc3ccccc32)n1-c1ccccc1C  -2.71%
60. Cc1ccc2[nH]c3c(=O)n(Cc4ccccn4)cnc3c2c1  -1.6%
61. CCCOc1ccc(C(C)=O)cc1CSCCC#N  -1.08%
62. Cc1cc(OCCN2CCCC2)cc(C(C)C)c1.O=C(O)C(=O)O  -0.795%
63. CC(C)(C)c1ccc(OCCCCCCN2CCNCC2)cc1  -0.393%
64. COc1cc(CNCc2ccccn2)ccc1OCC(=O)NC(C)(C)C.Cl  0.777%
65. O=C(CSc1nc2cc(C(=O)O)ccc2c(=O)n1-c1ccc(F)cc1)Nc1ccc(F)c(F)c1F  1.54%
66. COc1cccc(OCc2cc(C(=O)NCCN3CCCCC3CO)no2)c1 (stereo not shown)  2.5%
67. COC(=O)c1[nH]c2cc(OC)ccc2c1NC(=O)c1c(F)cccc1F  2.79%
68. CC(c1ccccc1)N1C(=O)/C(=C/c2ccncc2)SC1=S (stereo not shown)  3.24%
69. CC(C)=C1C2CCC1C1C(=O)N(c3ccc(C)c(C)c3)C(=O)C21 (stereo not shown)  3.55%
70. Cc1cc(OCc2cc(C(=O)NC3CCC3)no2)cc(C)c1Cl  3.82%
71. Cc1ccc2oc(C(=O)N(C)Cc3ccon3)c(C)c2c1  4.23%
72. CC1CCC(NC(=O)CCS(=O)(=O)c2ccc3c(c2)oc(=O)n3C)CC1 (stereo not shown)  5.15%
73. CCc1ccccc1NC(=O)COc1ccc2oc(-c3ccc(OC)cc3)cc(=O)c2c1  5.29%
74. CCCCn1c(NC(=O)c2ccc(F)cc2)c(C#N)c2nc3ccccc3nc21  6.88%
75. Clc1ccc(/C=N/N2CCCCC2)cc1  7.36%
76. CCCC(=O)N1CCC(CCC(=O)NC2CC2)CC1  7.63%
77. COc1cnc(-c2ccccn2)nc1NC(C)C  7.65%
78. Cc1nc(C)c(C(=O)NNS(=O)(=O)c2ccccc2)s1  8.26%
79. COc1ccc(S(=O)(=O)N2c3ccccc3NC(=O)CC2C)cc1 (stereo not shown)  9.7%
80. Cn1c(CC(=O)Nc2ccccc2F)nnc1SCC(=O)NC1CCCC1  11%
81. CC(NC(=O)NCCCC(=O)O)(C(F)(F)F)C(F)(F)F  11.3%
82. COc1ccc(C(C(=O)NC2CCCCC2)N(C(=O)c2snc(C(N)=O)c2N)c2ccccc2OC)cc1 (stereo not shown)  11.4%
83. COc1ccc(CCNC(=O)C2CCCN(S(C)(=O)=O)C2)cc1OC (stereo not shown)  12%
84. COc1ccc2nc(C)cc(SCC(=O)N/N=C/c3c(OC)ccc4ccccc34)c2c1  12.8%
85. CCS(=O)(=O)N1CCCC(C(=O)NCCc2ccc(OC)c(OC)c2)C1 (stereo not shown)  13.1%
86. Cc1cccc2c(=O)cc(C(F)(F)F)[nH]c12  13.8%
87. c1cc(OCCCN2CCCCC2)ccc1CN1CCCCC1  14.1%
88. CCOc1ccc(-c2cnc3ccccc3n2)cc1  14.3%
89. O=c1[nH]c(=O)n(Cc2ccco2)c(O)c1C=NCCCn1ccnc1  16.3%
90. CC(=O)Nc1ccc(/C=N/N2CCCCC2)cc1  16.5%
91. Cc1c(C#N)c2ccccc2n1CC(=O)NCC1CCCO1 (stereo not shown)  16.8%
92. Cc1nc(SCC(=O)N2CCCCCC2)[nH]c(=O)c1C  19.5%
93. c1ccc(Cn2ccnc2)cc1  19.6%
94. COc1cc(/C=N/O)ccc1OCc1ccc(Cl)cc1  19.6%
95. O=C1COc2ccc(S(=O)(=O)N3CCCCC3)cc2N1  20%
96. CN(/N=C/c1ccc(N(C)C)cc1)C1=NS(=O)(=O)c2ccccc21  20.6%
97. O=C(CSc1ccc2c(c1)OCCO2)Nc1ccc(Cl)cn1  24.3%
98. Cn1c(SCC(=O)NNC(=O)c2ccc(Br)cc2)nnc1-c1cccnc1  25.6%
99. CCc1cc(=O)[nH]c(SCCC(F)=C(F)F)n1  27.7%
100. CCOc1cc(CNCc2ccccn2)cc(Cl)c1OC.Cl  29.6%
